Experimental data: PubChem BioAssay AID504770 (ICCB-Longwood Screening Facility, Harvard Medical School, 2011)
The campaign covered roughly 130,000 compounds. About 350 (0.27%) were called active. This is one part of a sample in which actives are shown more often than they occur. Values without a mark were called inactive. Rule as the data show it: active = z-score below about -2 (passing the limit was not always enough); inactive = the rest.

Test: PubChem AID 504770
Settings: E. coli YBA685 rctB-dependent plasmid, OD600 growth, 3 h; stronger effect = lower value

First: O=S1(=O)CCN(Cc2cc(F)cc3c2OCOC3)CC1
Second: O=C1CCc2cc(S(=O)(=O)NCC3CCCO3)cc3c2N1CC3 (centres undefined)
The z-score of the first is lower: 0.35 for the first, 0.8 for the second.

Going from `O=c1cc(O)nc2ccccn12` to `O=c1[nH]nc2ccccn12`, the z-score falls from 1.45 to 1.

First: Cc1ccccc1Oc1ccc(S(=O)(=O)N2CC(C)OC(C)C2)cc1 (centres undefined)
Second: CC1CC(C)CN(c2nc3ccccc3c(=O)n2-c2ccc(Cl)cc2)C1 (centres undefined)
The z-score of the first is higher: 0.7 for the first, -1.35 for the second.

Compared with `CC(C)CNC(=O)c1ccc(N(C)C)cc1`, `COC(=O)c1ccc(CNC(=O)C(C)Sc2ccccc2)cc1` (centres undefined) is higher in z-score: -1.2 for the first, -0.15 for the second.

Compared with `CCOc1ccc(N=C2CSC(=O)N2)cc1`, `CCOc1ccc(NCc2nc3ccccc3n2C)cc1` is higher in z-score: -0.95 for the first, 0.75 for the second.

Going from `CCOC(=O)c1sc(-c2ccccc2)nc1CSc1nccn1C` to `CCOC(=O)c1ccc(-c2cc(=O)c3ccccc3o2)cc1`, the z-score falls from 1.15 to -0.3.

Going from `Cc1c(CCN)sc2nc(-c3ccc(Cl)cc3)nn12` to `Cc1nc(N)nc(CSc2ccc(Cl)cc2)n1`, the z-score rises from 0.25 to 1.4.

First: CS(=O)(=O)N1CCN=C1SCc1cccnc1
Second: CCS(=O)(=O)c1ccc2c(c1)N1CCS(=O)(=O)N=C1O2
The z-score of the first is lower: -0.85 for the first, 0.9 for the second.

Going from `O=C(Nc1ccc(F)cc1)n1ncc2cc(Cl)ccc21` to `Cc1ccc(NC(=O)c2ccc3nc(N4CCOCC4)sc3c2)cc1`, the z-score falls from 1.1 to -1.3.

First: N#CC(C#N)=Cc1ccc(-c2cccc(C(=O)O)c2)o1
Second: COc1ccc(/C=N/NC(=O)c2ccccc2)cc1OC
The z-score of the first is higher: 1.85 for the first, 0.85 for the second.

First: COc1ccc(CNC(=O)COc2ncnc3ccccc23)cc1
Second: COc1cccc(/C=N/NC(=O)Cc2ccccc2)c1
The z-score of the first is higher: 0.2 for the first, -0.6 for the second.

First: Cc1c(OCC#N)ccc2c3c(c(=O)oc12)CCC3
Second: COc1ccc2c(CC(=O)OCc3cc(Cl)c4c(c3)OCCCO4)coc2c1
The z-score of the first is lower: -0.7 for the first, -0.55 for the second.

Compared with `CCC1(C)NC(=O)N(NC(=O)c2ccc(S(=O)(=O)N3CCCC3)cc2)C1=O` (centres undefined), `COc1ccc(NC(=O)C(=S)N2CCCCC2)cc1` is lower in z-score: 0.95 for the first, -0.45 for the second.

First: O=C(CCn1c(=O)oc2ccccc21)Sc1ccc(C(F)(F)F)cc1
Second: O=C(CSC1=NCCS1)Nc1cc(C(F)(F)F)ccc1Cl
The z-score of the first is higher: 0.8 for the first, -0.55 for the second.

Compared with `O=C(c1[nH]nc2c1CCc1ccccc1-2)N1CCCC1`, `O=C(CCc1ccccc1)Nc1nnc(SCC(=O)N2CCCCCC2)s1` is lower in z-score: -0.15 for the first, -0.2 for the second.

First: CC(=O)NCc1n[nH]c(=O)c2ccccc12
Second: C=CCNc1nc(SC)nc2ccccc12
The z-score of the first is lower: -0.4 for the first, 1.45 for the second.

Going from `CC1(C)COC(Nc2ccc(Cl)c(Cl)c2)=N1` to `O=C(CSC1=NC2(CCCC2)Nc2ccccc21)Nc1ccc2c(c1)OCCO2`, the z-score rises from -0.6 to 0.

Going from `Cc1nc2c3ccccc3n3c(CCCC(=O)NCc4ccccn4)nnc3n2n1` to `N#Cc1c(=O)c2nc(NCCc3ccccc3)ncc2n2c(=O)c3cc(Br)ccc3[nH]c12`, the z-score falls from 1.15 to -1.25.

Going from `O=S1(=O)CC(S(=O)(=O)c2ccccc2)C(S(=O)(=O)c2ccccc2)C1` (centres undefined) to `CC(NC(=O)CC1=NS(=O)(=O)c2ccccc2N1)c1ccccc1` (centres undefined), the z-score falls from 1.15 to 0.8.

Compared with `Cc1cccc(CC2(Cc3cccc(C)c3)C(=O)OC(C)(C)OC2=O)c1`, `Cc1cc(/C=C2\C(=O)NC(=S)N(c3ccccc3F)C2=O)c(C)n1-c1ccc(Cl)c(C(=O)O)c1` is lower in z-score: 0.1 for the first, -0.8 for the second.

First: N#CC(c1ccc(F)cc1)N1CCOCC1 (centres undefined)
Second: C(=C\c1ccccc1)/CNCCCN1CCOCC1
The z-score of the first is lower: -1.05 for the first, -0.45 for the second.

Compared with `CN(C(=O)Cn1nc(C(F)(F)F)c2c1CCC2)C1CCCCC1`, `C=CCN(C(=O)C1CCCC1)c1nc2c(s1)CCCC2` is lower in z-score: -0.25 for the first, -1.05 for the second.

First: CC1CC(C)CN(C(=O)COC(=O)c2cccnc2Nc2ccccc2F)C1 (centres undefined)
Second: COc1ccc(CN2CN(C(C)C)CSC2=S)cc1
The z-score of the first is higher: 0.1 for the first, -1.55 for the second.

First: N#Cc1c(C(F)(F)F)cc(=O)[nH]c1S
Second: Cc1cnc(NC(=O)CSc2nc3sc4c(c3c(=O)n2C)CCCC4)s1
The z-score of the first is higher: -0.6 for the first, -1.2 for the second.

For `C=CCNc1nc(OC)nc(OC)n1`, the z-score was 0.15.

In the case of `CN(C)[C@@H]1C(=O)C(C(N)=O)=C(O)[C@@]2(O)C(=O)C3=C(O)c4c(O)ccc(Cl)c4[C@@H](O)[C@H]3C[C@@H]12`, the z-score is reported as -2.25 (active).
For `c1ccn2c(c1)nc1nc3nonc3nc12`, the z-score was -5.05 (active).
For `Oc1c(Cl)cc(Cl)c(Cl)c1Cc1c(O)c(Cl)cc(Cl)c1Cl`, the z-score was -3.25 (active).
In the case of `COC(=O)N/N=C/c1c[n+]([O-])c2ccccc2[n+]1[O-]`, the z-score is reported as -3.7 (active).
With `S=C1SCN(CCN2CCOCC2)CN1Cc1ccccc1` the z-score was -2.95 (active).
